# Screen size: about 48,000 compounds; about 13,000 (27%) showed an effect of 50% or more. This is one part of the list.
# Tested on: Wolbachia pipientis
# Assay: Anti-Wolbachia Cell-Based Screen
# Format: functional
# Parameters: scale not given: in the data most compounds retested in dose-response had high values
# Settings: 5 µM
row,Compound,Percent Effect
1,CN1CCCC2(CC1)CCN(C(=O)CCc1ccccc1O)CC2,-5.541%
2,COc1cc(CO)ccc1OCc1nc(C(C)C)no1,-5.276%
3,Cc1cnn(CC2CN(Cc3nc4ccccc4s3)CCO2)c1 (centres undefined),112.2%
4,Cc1n[nH]c(C2CN(C(=O)c3ccn(C)c(=O)c3)CCO2)n1 (centres undefined),0.6849%
5,CCc1cnc(N2Cc3cnc(C(C)(C)C)nc3C2)nc1,-2.734%
6,CC(=O)NCc1ccc(S(=O)(=O)NC(=O)c2ccc3c(c2)COC3)s1,-2.938%
7,COc1ccc(OCCc2sc(C3(O)CCCNCC3)nc2C)cc1.Cl (centres undefined),2.251%
8,O=C1CCC2(CCCN(C(=O)Cc3ccccc3)C2)N1 (centres undefined),-74.63%
9,CC(C)(C)OC(=O)N1CCN(C(=O)c2cnn3c2OCCC3)CC1,119.8%
10,CCC(O)CN1CCN(C(=O)c2cccn2Cc2cccs2)CC1 (centres undefined),-10.05%
11,CSc1ncccc1C(=O)N(C)CCc1scnc1C,0.9599%
12,Cc1nc(-c2cnn(C)c2)nc2c1CN(C(=O)c1cccn1C)CC2,-11.99%
13,O=C(Cc1ccc2c(c1)OCO2)N1CCN(c2ccccc2Cl)C(=O)C1,2.346%
14,O=C(O)C(F)(F)F.O=C(c1c[nH]cn1)N1CCC(F)(F)C2(CCN(c3cccc(F)c3)C2)C1 (centres undefined),-14.3%
15,CC(C)CN1CCCC1c1ccc(C(=O)Nc2cccnc2)s1 (centres undefined),20.92%
16,O=C(NCC1CC1)C1CN(C(=O)NC2CCCC2)Cc2cncn2C1 (centres undefined),100.7%
17,CN(C)c1cc(C2CCCN2)ccn1 (centres undefined),114.7%
18,O=C(C[C@@H]1COC[C@H]2CN(C(=O)c3cccnc3)C[C@@H]12)N1CCOCC1.O=C(O)C(F)(F)F,132.5%
19,Cn1cc(-c2ncnc3c2CCN(CC2CCOC2)CC3)cn1.O=C(O)C(F)(F)F (centres undefined),97.72%
20,CCSCc1ccnc(NC(=O)C2CCOC2)c1 (centres undefined),20.8%
21,Cc1ccc2nc(CN3CCN(C4CCCC4)C(=O)C3)cc(O)c2c1,1.578%
22,CS(=O)(=O)NCCCSCc1cccc2cccnc12,-10.2%
23,Cc1csc([C@H]2C[C@@H]3CCN(Cc4cnn(C)c4)C[C@H]3O2)n1,5.32%
24,COc1ccc(C(=O)Nc2nncs2)cn1,-3.004%

row,Compound,Percent Effect
1,Cc1nc(O)c2nnn(C[C@H]3CCCN3C(=O)C3CCCC3)c2n1,86.1%
2,Cc1ccc(C)c(NC(=O)Nc2c[nH]c(=O)[nH]c2=O)c1,-8.651%
3,O=C(Nc1nccs1)C1CCN(Cc2cccc3c2OCCO3)CC1,83.61%
4,O=C(CCOc1ccc(Cl)cc1)NCCCn1cccn1,101.2%
5,Cc1csc(N2CCCN(C(=O)CCN3CCCC3=O)CC2)n1,4.733%
6,O=C(c1ccc2c(c1)COC2)N1CCCC(n2cncn2)C1 (centres undefined),130%
7,CC(C)Oc1ccc(CN2CCC(Cc3nnc(CO)n3C)CC2)cc1,-3.16%
8,O=C(Cc1cccc(F)c1F)N1CCOC(c2cccc(O)c2)C1 (centres undefined),-10.07%
9,CC1CCCN(Cc2c(C3CCOCC3)[nH]c3ncccc23)C1 (centres undefined),-13.09%
10,Clc1cc(Cl)cc(CN2CCC(NCc3cc[nH]n3)CC2)c1,16.8%
11,Cl.N#Cc1ccc(NC(=O)C2CSCN2)cc1 (centres undefined),137.5%
12,Cc1cc(C)n(CC(=O)N2CCC(c3ccn4nccc4n3)CC2)n1,104.2%
13,Cc1cc(CN(CCO)c2ccccc2)on1,-2.201%
14,Cc1cc(Cl)c(C)c(S(=O)(=O)N2CCN(Cc3ccccn3)CC2)c1Cl,101.6%
15,CCOC(=O)C1CN(C(=O)C2CCOCC2)Cc2ncn(CC)c21 (centres undefined),3.509%
16,CCOc1ccc(C(=O)N(Cc2cnn(C)c2)C(C)C)cc1,-5.805%
17,Cc1cnc(CN(C)C2CCN(CC(=O)N(C)c3nccs3)C2)o1 (centres undefined),-8.119%
18,Cc1nc(C2CCCN(C(=O)CCCn3cccn3)C2)sc1C (centres undefined),112.1%
19,CCN(CC)c1ccc(NS(=O)(=O)c2cccnc2)cn1,2.803%
20,O=C(C1CC1)N1CC[C@@H]2[C@H](CC1)N(Cc1cccnc1)CCS2(=O)=O.O=C(O)C(F)(F)F.O=C(O)C(F)(F)F,101.3%
21,Cc1cc(C(=O)NCC(=O)NC(c2ncccc2C)C(C)C)c(C)o1 (centres undefined),-6.286%
22,CCOC(=O)C1CC2(CCCCC2)N2CCC(=O)N12 (centres undefined),121.9%
23,CN(Cc1ccoc1)C(=O)C1(Oc2ccc(Cl)cc2)CCNCC1,7.031%
24,CC(=O)NCC(=O)N1Cc2nc(COCc3csc(C)n3)oc2C1,5.619%

row,Compound,Percent Effect
1,CC(C)(C)c1cc(CN2CC[C@@H](NC(=O)c3cccnc3)[C@H](O)C2)n[nH]1,-14.75%
2,Cc1ccc(CN(Cc2ccccn2)C(=O)[C@H]2CC[C@@H](N)C2)s1,-33.4%
3,CC(C)Cc1nc(CN2CC(=O)N(C)c3ccccc3C2=O)no1,-12.92%
4,C1CCC(c2nn3c(C4CCCO4)nnc3s2)C1 (centres undefined),94.06%
5,COCc1nnn2c1CN(C(=O)c1ccnnc1)CCC2,-7.41%
6,O=C(Nc1ccc(F)c(Cl)c1)N1CCCN([C@H]2COC[C@@H]2O)CC1,0.3317%
7,CN(C)CCOc1cc(NC(=O)COCC(F)(F)F)ccn1,0.1628%
8,O=C(Nc1ccccc1OCCc1ccccn1)N1CC[C@@H](O)C1,116.1%
9,C[C@@H](NC(=O)c1cnccn1)c1c(-c2ccc(F)cc2)noc1C(=O)O,0.3029%
10,O=C(CCCOCc1ccccc1)N1CCCC1c1ccccn1 (centres undefined),-5.136%
11,CC(Cn1cccn1)NC(=O)Nc1nnc(C2CC2)s1 (centres undefined),-3.463%
12,Cc1ccccc1CNc1ccc(S(N)(=O)=O)c(C(F)(F)F)c1,-19.7%
13,Cn1ncc(NCc2cccc(COC(C)(C)C)c2)c(Cl)c1=O,-1.578%
14,COc1ccc(NC(=O)CCC(C)C)c(N2CCN(C(C)=O)CC2)n1,-1.669%
15,Cc1oc(-c2ccc(F)cc2)nc1CN1CCOCS1(=O)=O,1.059%
16,Cc1nc(O)c2nnn(C[C@H]3CCCN3C(=O)c3ccccc3C)c2n1,143.4%
17,CN(CC(=O)NS(=O)(=O)c1ccc(F)cc1)Cc1ccccc1,-17.38%
18,CN(Cc1ccco1)[C@@H]1CN(C(=O)c2ccnnc2)C[C@@H]2CCCO[C@@H]21.O=C(O)C(F)(F)F,1.243%
19,Cc1nc2c(c(NC3CC3)n1)CCN(C(=O)CCO)CC2.O=C(O)C(F)(F)F,-1.283%
20,c1cnn(CC2CCCN2c2ncnc3c2CCC3)c1 (centres undefined),-39.95%
21,COc1cccc(CN(C)C(=O)c2csc(-c3nnc[nH]3)n2)c1,94.98%
22,CCn1c(=O)nc2n1C(=O)N(c1cccc(Cl)c1)C2,5.675%
23,CS(=O)(=O)N[C@@H]1CCN(Cc2ccncc2)[C@H]1Cc1cccnc1,-7.843%
24,CNC(=O)[C@H]1CC[C@@H]2[C@@H](CCN2c2ncccn2)O1,0.107%

row,Compound,Percent Effect
1,Cn1cc(CNC2CCCN(Cc3noc(C4CC4)n3)C2)cn1 (centres undefined),-8.767%
2,CCc1cccc(OC2CN(C(=O)[C@@H](N)CCSC)C2)c1,3.54%
3,CC(C)Cc1nc(CS(=O)(=O)C(C)C(=O)N2CCOCC2)no1 (centres undefined),1.312%
4,CC(=O)NCC(=O)N(CCN1CCOCC1)Cc1ccco1,-7.485%
5,CC(C)c1ncc(C(=O)N(C)c2ccc(Br)cn2)s1,0.7212%
6,COc1ccc(NC(=O)Cn2nc(C)c(C)cc2=O)cc1OC,-16.79%
7,CN(CCn1ccc2ccccc21)C(=O)CS(C)(=O)=O,-3.366%
8,Cn1cc(CC(CNC(=O)Nc2cccc(Cl)c2)C(N)=O)cn1 (centres undefined),3.636%
9,CC(NC(=O)c1sccc1C1CC1)c1ccc2c(c1)CC(=O)N2 (centres undefined),-4.532%
10,Cc1cn[nH]c1C1CCCCN1C(=O)CCc1ccc(F)cc1 (centres undefined),129.4%
11,NC(=O)c1cccc(CC2CCN(C(=O)CCc3cccc(F)c3)C2)c1 (centres undefined),-3.46%
12,COCCN(Cc1sccc1C)Cc1nccn1CCOC,4.16%
13,CC(=O)N1CCN(C(=O)CN2CCc3c(ncn3C3CC3)C2)CC1,17.74%
14,Cc1cc(CNC(=O)CN2CCN(C(=O)OC(C)(C)C)CC2)ccc1F,-110.5%
15,COc1ccc(F)cc1C(C)NC(=O)c1nnc(C)s1 (centres undefined),1.178%
16,Cc1ccc(C(=O)N2CCN(c3ccnc4ccsc34)CC2)o1,5.784%
17,CCC1c2ccsc2CCN1C(=O)NCc1ccccn1 (centres undefined),11.42%
18,CC(C)OCc1nn(CC2CC2)c2c1CN(Cc1ccco1)CC2.O=C(O)C(F)(F)F,3.908%
19,NC(=O)c1cnn2c1NCC(CNCC1(c3ccccc3)CCCC1)C2 (centres undefined),95.13%
20,O=C(Cc1ccccc1F)NCCN1CCOCC1,3.995%
21,Cc1ccc(NC(=O)CN(C)C(=O)c2ccc(-n3cccc3)nc2)nc1,-2.8%
22,CC(C)CNC(=O)c1ccc(NC(=O)NC(C)c2ccccn2)cc1 (centres undefined),-15.83%

# Reference: ChEMBL document CHEMBL3988442, “University of Dundee, Small-Polar-MMV Screening Library” (2021)
